Test [1] concerns the target guinea pig Opioid, Kappa 1 Receptor (OpiateK), OPRK1 (gene 100135587) (UniProt P41144). The experiment in a line: NVS_GPCR_gOpiateK: NovaScreen (NVS) G Protein-Coupled Receptor Assay for guinea pig Opioid, Kappa 1 Receptor (OpiateK) (AID 2283252).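 Also: radioligand displacement from kappa opioid receptor in guinea pig cerebellar membranes; active means reduced radioligand binding relative to DMSO.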 The method in brief:
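Guinea pig cerebellar membranes were incubated with a radioligand for 2 h after compound addition; bound radioactivity was read by filter-based scintillation counting. Loss of specific binding relative to DMSO baseline defined activity; primary screen at 25 uM in duplicate.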

In test [2] the target is human Adenosine A1 Receptor (AdoRA1), ADORA1 (gene 134) (UniProt P30542). The experiment in a line: NVS_GPCR_hAdoRA1: NovaScreen (NVS) G Protein-Coupled Receptor Assay for human Adenosine A1 Receptor (AdoRA1) (AID 2283254). A digest of the protocol:
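Membranes from human cortical tissue were incubated with radioligand and test chemical for 1 hour, then filtered and counted. Activity was taken as signal loss relative to DMSO, screened at 25 uM in duplicate before concentration-response follow-up.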

For test [3], the target named is rabbit Imidazoline 2 Central (I2C), CKB (gene 100009085) (UniProt P00567). The test can be described thus: NVS_ENZ_rabI2C: NovaScreen (NVS) Enzymatic Assay for rabbit Imidazoline 2 Central (I2C) (AID 2283228). The method in brief: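 Rabbit brain membranes, cell-free; readout by filter-based scintillation counting 1.5 hours after dosing, loss of signal vs DMSO. Initial duplicate test at 25 uM, then concentration-response with 50 uM top concentration.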

Test [4] addresses bovine Dopamine Receptor (DR), Non-selective Binding, DRD1 (gene 281125) (UniProt Q95136). The test can be described thus: NVS_GPCR_bDR_NonSelective: NovaScreen (NVS) G Protein-Coupled Receptor Assay for bovine Dopamine Receptor (DR), Non-selective Binding (AID 2283241). The method in brief: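 Bovine striatal membranes; radioligand displacement read by filtration and scintillation counting 1 h after dosing, loss of signal vs DMSO. Screened in duplicate at 25 uM, then concentration-response for hits.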

For test [5], the system named is bovine Histamine 1 Receptor (H1), gene 281231. The experiment in a line: NVS_GPCR_bH1: NovaScreen (NVS) G Protein-Coupled Receptor Assay for bovine Histamine 1 Receptor (H1) (AID 2283246). A digest of the protocol:
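Radioligand displacement on bovine cerebellar membranes, 1 h after dosing, filter-based scintillation read-out; loss of signal vs DMSO. Duplicate single-concentration screen at 25 uM, then concentration-response up to 50 uM for hits.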

The subject of test [6] is guinea pig Muscarinic, Peripheral (Mperiperal) Receptor, Non-selective Binding, gene 100379235. The experiment in a line: NVS_GPCR_gMPeripheral_NonSelective: NovaScreen (NVS) G Protein-Coupled Receptor Assay for guinea pig Muscarinic, Peripheral (Mperiperal) Receptor, Non-selective Binding (AID 2283250). A digest of the protocol:
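Guinea pig bladder membranes, radioligand binding read 1 h after dosing by filter scintillation counting; loss of signal vs DMSO. Primary duplicate screen at 25 uM, then concentration-response up to 50 uM.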

For test [7], the target named is human Serotonin, 5-Hydroxytryptamine Receptor 5A (5HT5A), HTR5A (gene 3361) (UniProt P47898). The test can be described thus: NVS_GPCR_h5HT5A: NovaScreen (NVS) G Protein-Coupled Receptor Assay for human Serotonin, 5-Hydroxytryptamine Receptor 5A (5HT5A) (AID 2283251). A digest of the protocol:
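Cell-free radioligand displacement binding on HEK293-derived membrane protein, 1 h incubation, filter-based scintillation counting. Primary screen in duplicate at 25 uM, actives followed in concentration series; loss of signal fitted versus DMSO.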

Test [8] addresses sheep Cyclooxygenase-1 (Cox1), PTGS1 (gene 443551) (UniProt P05979). The experiment in a line: NVS_ENZ_oCOX1: NovaScreen (NVS) Enzymatic Assay for sheep Cyclooxygenase-1 (Cox1) (AID 2283239).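 Also: actives reduce cyclooxygenase activity so potencies are for inhibitors.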 The method in brief:
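Native ovine seminal vesicle protein serves as enzyme source in this biochemical assay. Colorimetric signal is recorded 0.66 h after chemical addition, and decreases versus the DMSO control define activity.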

The target in test [9] is human Serotonin, 5-Hydroxytryptamine Receptor 6 (5HT6), HTR6 (gene 3362) (UniProt P50406). The experiment in a line: NVS_GPCR_h5HT6: NovaScreen (NVS) G Protein-Coupled Receptor Assay for human Serotonin, 5-Hydroxytryptamine Receptor 6 (5HT6) (AID 2283253). A digest of the protocol:
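Radioligand binding to 5HT6 in HEK293-derived membranes, cell-free, 1 h after dosing; bound ligand measured by filter-based scintillation counting. Primary screen in duplicate at 25 uM; actives retested in concentration series.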

For test [10], the target named is guinea pig Leukotriene D4 Receptor (LTD4), CYSLTR1 (gene 100135514) (UniProt Q2NNR5). The experiment in a line: NVS_GPCR_gLTD4: NovaScreen (NVS) G Protein-Coupled Receptor Assay for guinea pig Leukotriene D4 Receptor (LTD4) (AID 2283248). The method in brief: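 Radioligand displacement on guinea pig lung membranes, 1 h incubation, filtration and scintillation counting; DMSO as negative control. Duplicate 25 uM primary screen, then singleton concentration-response up to 50 uM.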

Test [11] deals with human Vascular Endothelial Growth Factor Receptor 1 (VEGFR1), FLT1 (gene 2321) (UniProt P17948). The test can be described thus: NVS_ENZ_hVEGFR1: NovaScreen (NVS) Enzymatic Assay for human Vascular Endothelial Growth Factor Receptor 1 (VEGFR1) (AID 2283226). The method in brief:
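Cell-free assay of recombinant human VEGFR1 kinase with substrate, measured 1 h after dosing; fluorescence with electrophoretic mobility-shift separation of substrate and product, referenced to DMSO; primary screen at 25 uM in duplicate, actives then run in concentration series.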

Test [12] has as its target sheep Cyclooxygenase-2 (Cox2), PTGS2 (gene 443460) (UniProt P79208). The experiment in a line: NVS_ENZ_oCOX2: NovaScreen (NVS) Enzymatic Assay for sheep Cyclooxygenase-2 (Cox2) (AID 2283231). The method in brief:
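Colorimetric absorbance read-out of COX activity, taken 0.66 hour post-dosing, using native protein from sheep placenta. Single-concentration duplicate screen (25 uM), then singleton concentration-response up to 50 uM for actives.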

Test [13] has as its target human SRC Proto-Oncogene, Non-receptor Tyrosine Kinase (SRC), SRC (gene 6714) (UniProt P12931). The test can be described thus: NVS_ENZ_hSRC: NovaScreen (NVS) Enzymatic Assay for human SRC Proto-Oncogene, Non-receptor Tyrosine Kinase (SRC) (AID 2283223). A digest of the protocol: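 Cell-free kinase activity assay with fluorescent substrate, product separated by electrophoretic mobility shift, read 1 h after dosing. Duplicate single point at 25 uM, then concentration-response up to 50 uM; loss of signal versus DMSO.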

Test [14] concerns the target human Tropomyosin Receptor Kinase A (TRKA), NTRK1 (gene 4914) (UniProt P04629). The test can be described thus: NVS_ENZ_hTrkA: NovaScreen (NVS) Enzymatic Assay for human Tropomyosin Receptor Kinase A (TRKA) (AID 2283224). The method in brief:
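Recombinant human TrkA activity read after 1 h by fluorescence with electrophoretic mobility shift separating substrate and product. Primary screen in duplicate at 25 uM; actives were rerun in concentration-response up to 50 uM. Loss of signal versus DMSO.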

Test [15] addresses human Vascular Endothelial Growth Factor Receptor 3 (VEGFR3), FLT4 (gene 2324) (UniProt P35916). The experiment in a line: NVS_ENZ_hVEGFR3: NovaScreen (NVS) Enzymatic Assay for human Vascular Endothelial Growth Factor Receptor 3 (VEGFR3) (AID 2283229). A digest of the protocol: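 Cell-free recombinant VEGFR3 kinase reaction with fluorescent substrate, read 1 h after dosing by electrophoretic mobility shift separation of substrate and product. Single-concentration duplicate screen at 25 uM, then concentration-response up to 50 uM; loss of activity versus DMSO.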

For test [16], the target named is human Vascular Endothelial Growth Factor Receptor 2 (VEGFR2), KDR (gene 3791) (UniProt P35968). The test can be described thus: NVS_ENZ_hVEGFR2: NovaScreen (NVS) Enzymatic Assay for human Vascular Endothelial Growth Factor Receptor 2 (VEGFR2) (AID 2283230). The method in brief:
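Cell-free recombinant VEGFR2 kinase, fluorescent substrate with electrophoretic mobility-shift separation; read 1 h after dosing. Screened at 25 uM in duplicate, hits to concentration-response up to 50 uM; loss-of-signal versus DMSO.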

For test [17], the target named is rat Constitutive Nitric Oxide Synthase (CNOS), Nos1 (gene 24598) (UniProt P29476). The test can be described thus: NVS_ENZ_rCNOS: NovaScreen (NVS) Enzymatic Assay for rat Constitutive Nitric Oxide Synthase (CNOS) (AID 2283236). The method in brief:
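Enzyme activity in rat brain membrane preparation, read 1 h after dosing by filter-based radiometric scintillation counting. Primary screen in duplicate at 25 uM; actives (e.g., ≥30% inhibition) then run in concentration-response up to 50 uM.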

Test [18] concerns the target Adenosine receptor A1 (Bos taurus) (UniProt P28190). The experiment in a line: NVS_GPCR_bAdoR_NonSelective: NovaScreen (NVS) G Protein-Coupled Receptor Assay for bovine Adenosine Receptor (AdoR), Non-selective Binding (AID 2283244). A digest of the protocol: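 Bovine striatal membranes, radioligand displacement binding, 1 h after dosing, filter-based scintillation counting. Screened in duplicate at 25 uM, then concentration-response up to 50 uM; loss of specific binding relative to DMSO.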

Test [19] deals with guinea pig Leukotriene B4 Receptor (LTB4), gene 100379538. The test can be described thus: NVS_GPCR_gLTB4: NovaScreen (NVS) G Protein-Coupled Receptor Assay for guinea pig Leukotriene B4 Receptor (LTB4) (AID 2283247). The method in brief:
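Radioligand displacement on guinea pig spleen membranes, filter-based scintillation counting 2 h after dosing. Primary duplicate single point at 25 uM; hits over threshold (e.g. 30% inhibition) run in concentration-response up to 50 uM, DMSO baseline.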

The structures appear in SMILES notation. Records with an inconclusive call do not appear. The source made the active and inactive calls. The calls were made as follows: active = hit-call score of the fitted dose curve at least 0.9, where 1 is the maximum; inconclusive = response in the unintended direction; inactive = score below 0.9.

guinea pig Leukotriene D4 Receptor (LTD4), CYSLTR1 (gene 100135514), sequence (Q2NNR5 whole entry, looked up): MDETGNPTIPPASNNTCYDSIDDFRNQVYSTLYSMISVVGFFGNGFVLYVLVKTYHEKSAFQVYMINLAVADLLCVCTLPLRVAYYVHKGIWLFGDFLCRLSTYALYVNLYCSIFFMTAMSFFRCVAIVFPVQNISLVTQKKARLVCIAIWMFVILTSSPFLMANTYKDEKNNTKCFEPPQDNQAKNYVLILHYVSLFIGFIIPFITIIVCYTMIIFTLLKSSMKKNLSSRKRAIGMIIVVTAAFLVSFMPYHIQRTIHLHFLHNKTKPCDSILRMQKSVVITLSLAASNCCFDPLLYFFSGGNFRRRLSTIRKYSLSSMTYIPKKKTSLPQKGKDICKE
sheep Cyclooxygenase-1 (Cox1), PTGS1 (gene 443551), sequence (P05979 whole entry, looked up): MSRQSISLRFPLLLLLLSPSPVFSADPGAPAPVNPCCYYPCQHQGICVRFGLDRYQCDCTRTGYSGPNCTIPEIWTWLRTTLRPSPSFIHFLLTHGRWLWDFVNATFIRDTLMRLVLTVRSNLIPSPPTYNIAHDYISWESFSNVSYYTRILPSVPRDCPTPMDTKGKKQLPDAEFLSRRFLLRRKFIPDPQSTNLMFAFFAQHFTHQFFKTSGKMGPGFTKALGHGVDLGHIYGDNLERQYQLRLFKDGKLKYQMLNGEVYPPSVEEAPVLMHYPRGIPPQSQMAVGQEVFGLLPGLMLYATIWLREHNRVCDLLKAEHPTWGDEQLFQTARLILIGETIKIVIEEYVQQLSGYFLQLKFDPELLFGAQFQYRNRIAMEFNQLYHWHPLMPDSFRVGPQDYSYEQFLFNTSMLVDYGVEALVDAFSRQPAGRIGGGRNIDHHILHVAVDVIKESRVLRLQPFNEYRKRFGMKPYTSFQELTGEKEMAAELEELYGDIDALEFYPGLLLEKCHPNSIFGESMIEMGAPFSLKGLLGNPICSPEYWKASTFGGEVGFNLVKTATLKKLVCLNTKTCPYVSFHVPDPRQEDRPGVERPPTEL
human Adenosine A1 Receptor (AdoRA1), ADORA1 (gene 134), sequence (P30542 whole entry, looked up): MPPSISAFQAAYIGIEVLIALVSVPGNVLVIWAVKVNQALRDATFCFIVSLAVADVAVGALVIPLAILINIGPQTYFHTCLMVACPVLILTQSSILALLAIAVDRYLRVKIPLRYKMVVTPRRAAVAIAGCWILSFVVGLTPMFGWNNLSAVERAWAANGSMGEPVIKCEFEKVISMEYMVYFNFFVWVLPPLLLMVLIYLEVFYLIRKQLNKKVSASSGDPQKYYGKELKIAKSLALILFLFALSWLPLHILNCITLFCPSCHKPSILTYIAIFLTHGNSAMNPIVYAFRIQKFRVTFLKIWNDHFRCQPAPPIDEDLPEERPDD
guinea pig Opioid, Kappa 1 Receptor (OpiateK), OPRK1 (gene 100135587), sequence (P41144 whole entry, looked up): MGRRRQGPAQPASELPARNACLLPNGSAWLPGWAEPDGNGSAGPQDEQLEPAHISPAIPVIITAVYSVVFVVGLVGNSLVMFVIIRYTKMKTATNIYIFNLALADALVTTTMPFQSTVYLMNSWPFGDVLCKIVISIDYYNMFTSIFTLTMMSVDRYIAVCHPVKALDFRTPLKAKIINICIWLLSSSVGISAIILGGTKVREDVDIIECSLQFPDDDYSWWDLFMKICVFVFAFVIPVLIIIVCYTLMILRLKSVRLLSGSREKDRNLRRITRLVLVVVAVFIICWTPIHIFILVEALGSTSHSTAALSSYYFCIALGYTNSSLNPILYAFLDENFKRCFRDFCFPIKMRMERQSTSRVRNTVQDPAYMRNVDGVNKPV
human Vascular Endothelial Growth Factor Receptor 1 (VEGFR1), FLT1 (gene 2321), sequence (P17948 whole entry, looked up): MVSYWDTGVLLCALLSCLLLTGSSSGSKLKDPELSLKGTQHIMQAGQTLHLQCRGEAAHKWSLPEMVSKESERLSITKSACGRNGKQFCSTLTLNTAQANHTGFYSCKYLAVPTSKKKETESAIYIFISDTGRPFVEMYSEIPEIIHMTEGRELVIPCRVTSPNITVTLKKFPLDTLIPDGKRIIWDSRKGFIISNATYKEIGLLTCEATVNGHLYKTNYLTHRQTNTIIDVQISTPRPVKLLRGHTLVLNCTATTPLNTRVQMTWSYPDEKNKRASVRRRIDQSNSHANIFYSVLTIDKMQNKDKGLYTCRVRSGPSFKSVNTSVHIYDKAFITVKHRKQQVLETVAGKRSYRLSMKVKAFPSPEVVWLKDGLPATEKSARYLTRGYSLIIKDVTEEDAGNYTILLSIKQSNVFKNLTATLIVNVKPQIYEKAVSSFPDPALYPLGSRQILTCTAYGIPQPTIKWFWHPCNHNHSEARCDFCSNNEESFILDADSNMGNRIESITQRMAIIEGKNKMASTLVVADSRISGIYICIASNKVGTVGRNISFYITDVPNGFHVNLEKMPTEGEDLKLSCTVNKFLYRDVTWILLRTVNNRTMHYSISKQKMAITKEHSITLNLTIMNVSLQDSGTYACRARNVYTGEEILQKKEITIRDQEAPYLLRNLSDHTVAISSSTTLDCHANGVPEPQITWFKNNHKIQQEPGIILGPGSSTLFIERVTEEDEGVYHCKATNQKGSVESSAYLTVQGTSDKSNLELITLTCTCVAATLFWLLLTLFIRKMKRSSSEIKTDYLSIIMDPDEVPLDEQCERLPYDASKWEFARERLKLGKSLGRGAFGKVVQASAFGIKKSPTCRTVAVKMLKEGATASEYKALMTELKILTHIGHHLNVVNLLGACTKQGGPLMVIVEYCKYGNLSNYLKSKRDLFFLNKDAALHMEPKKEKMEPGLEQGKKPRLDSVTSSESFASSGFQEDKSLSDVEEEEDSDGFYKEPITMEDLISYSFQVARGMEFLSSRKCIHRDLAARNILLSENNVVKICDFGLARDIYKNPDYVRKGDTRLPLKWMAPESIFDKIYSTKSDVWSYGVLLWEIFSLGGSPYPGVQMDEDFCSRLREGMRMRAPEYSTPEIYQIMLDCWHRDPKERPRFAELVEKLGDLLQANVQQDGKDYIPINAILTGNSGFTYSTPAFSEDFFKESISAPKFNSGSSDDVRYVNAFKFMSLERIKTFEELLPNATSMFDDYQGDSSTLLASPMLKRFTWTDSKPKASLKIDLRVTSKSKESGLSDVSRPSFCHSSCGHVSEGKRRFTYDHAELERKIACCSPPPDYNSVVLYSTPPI
bovine Dopamine Receptor (DR), Non-selective Binding, DRD1 (gene 281125), sequence (Q95136 whole entry, looked up): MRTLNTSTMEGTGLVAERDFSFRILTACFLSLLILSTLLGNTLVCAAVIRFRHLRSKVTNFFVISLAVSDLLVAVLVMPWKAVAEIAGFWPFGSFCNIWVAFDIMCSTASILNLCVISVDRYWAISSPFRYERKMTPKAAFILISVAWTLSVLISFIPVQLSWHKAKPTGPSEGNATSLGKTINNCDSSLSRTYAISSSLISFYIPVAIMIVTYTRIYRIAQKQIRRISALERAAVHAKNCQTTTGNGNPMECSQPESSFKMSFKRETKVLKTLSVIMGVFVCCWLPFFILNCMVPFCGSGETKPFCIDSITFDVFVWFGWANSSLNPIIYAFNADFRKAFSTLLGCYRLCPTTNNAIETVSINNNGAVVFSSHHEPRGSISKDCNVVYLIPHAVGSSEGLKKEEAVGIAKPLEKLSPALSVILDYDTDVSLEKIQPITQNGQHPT
human Serotonin, 5-Hydroxytryptamine Receptor 5A (5HT5A), HTR5A (gene 3361), sequence (P47898 whole entry, looked up): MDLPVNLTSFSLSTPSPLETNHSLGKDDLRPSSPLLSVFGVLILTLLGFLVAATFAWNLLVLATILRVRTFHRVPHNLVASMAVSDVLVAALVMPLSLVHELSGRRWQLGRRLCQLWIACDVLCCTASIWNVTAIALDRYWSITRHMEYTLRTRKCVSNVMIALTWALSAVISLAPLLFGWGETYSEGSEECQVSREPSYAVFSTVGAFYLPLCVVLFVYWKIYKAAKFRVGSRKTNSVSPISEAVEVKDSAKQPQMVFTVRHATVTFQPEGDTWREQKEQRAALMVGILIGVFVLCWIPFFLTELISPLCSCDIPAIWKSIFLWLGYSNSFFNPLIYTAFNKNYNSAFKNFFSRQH
rabbit Imidazoline 2 Central (I2C), CKB (gene 100009085), sequence (P00567 whole entry, looked up): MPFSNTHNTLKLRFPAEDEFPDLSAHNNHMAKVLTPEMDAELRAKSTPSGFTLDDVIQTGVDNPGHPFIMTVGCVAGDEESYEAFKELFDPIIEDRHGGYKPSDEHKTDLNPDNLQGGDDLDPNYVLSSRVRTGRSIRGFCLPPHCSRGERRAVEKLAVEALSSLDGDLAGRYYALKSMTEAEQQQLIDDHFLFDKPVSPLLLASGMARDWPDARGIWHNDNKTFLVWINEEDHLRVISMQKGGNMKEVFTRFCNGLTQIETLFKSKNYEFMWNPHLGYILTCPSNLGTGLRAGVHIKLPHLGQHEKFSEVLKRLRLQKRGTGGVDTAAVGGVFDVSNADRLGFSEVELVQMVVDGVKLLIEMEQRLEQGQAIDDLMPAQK
sheep Cyclooxygenase-2 (Cox2), PTGS2 (gene 443460), sequence (P79208 whole entry, looked up): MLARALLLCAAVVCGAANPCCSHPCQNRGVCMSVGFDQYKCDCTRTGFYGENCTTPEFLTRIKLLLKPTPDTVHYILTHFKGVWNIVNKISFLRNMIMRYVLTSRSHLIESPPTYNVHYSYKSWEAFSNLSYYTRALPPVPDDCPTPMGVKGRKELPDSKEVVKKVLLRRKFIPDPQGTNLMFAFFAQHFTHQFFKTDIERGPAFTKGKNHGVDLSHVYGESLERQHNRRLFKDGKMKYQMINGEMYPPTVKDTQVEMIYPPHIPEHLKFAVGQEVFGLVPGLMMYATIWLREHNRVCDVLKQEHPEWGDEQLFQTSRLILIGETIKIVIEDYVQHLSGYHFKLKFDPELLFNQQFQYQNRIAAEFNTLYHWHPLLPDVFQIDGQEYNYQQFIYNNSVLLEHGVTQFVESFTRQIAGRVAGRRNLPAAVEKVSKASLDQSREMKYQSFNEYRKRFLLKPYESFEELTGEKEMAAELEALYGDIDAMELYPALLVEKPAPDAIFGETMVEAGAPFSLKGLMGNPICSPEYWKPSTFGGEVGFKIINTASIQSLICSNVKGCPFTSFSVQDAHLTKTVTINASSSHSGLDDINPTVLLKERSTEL

What is called AC50 is the midpoint of the concentration-response curve, whichever way the signal moves. For `O=C1OC2(c3ccccc31)c1cc(I)c(O)c(I)c1Oc1c2cc(I)c(O)c1I`, the call in test [1] was inactive. In addition, the AC50 in [2] was 6.25 µM (active).
For the molecule `O=C(CCCN1CCC(O)(c2ccc(Cl)cc2)CC1)c1ccc(F)cc1`, the AC50 in test [3] was 14.4 µM (active); in test [4], 0.0124 µM (active); in test [5] it was 10.5 µM (active); in test [6], 5.15 µM (active). For the same molecule, the molecule was classed as inactive in [7].
As to `CN(Cc1cnc2nc(N)nc(N)c2n1)c1ccc(C(=O)N[C@@H](CCC(=O)O)C(=O)O)cc1`, the AC50 in [8] is 1.98 µM (active). In addition, the call in test [9] and in test [2] was inactive.
For the molecule `CCCCCCCCCCCCCCCC(=O)OC`, the call in test [10] was inactive.
`NC(=NCCCCCCN=C(N)/N=C(\N)Nc1ccc(Cl)cc1)/N=C(\N)Nc1ccc(Cl)cc1`: the AC50 in test [11] was 27.6 µM (active).
`CN(C)CCOC(c1ccccc1)c1ccccc1`: the AC50 in [3] is 8.46 µM (active); in [4], 5.83 µM (active); in test [5] it was 0.101 µM (active); in test [6] it was 0.574 µM (active); in test [1], 13 µM (active).
Take `CCCCCCCCCCCCCCCCCC[N+](C)(C)Cc1ccccc1`: the molecule was classed as inactive in test [11] and in test [8].
In the case of `CNNCc1ccc(C(=O)NC(C)C)cc1`, the AC50 in test [8] was 25 µM (active).
Still for that read-out and setting: under `CCC(=O)O` stands 0.00683 µM (active).
Turning to `CS(=O)(=O)c1ccc([C@@H](CC2CCCC2)C(=O)Nc2cnccn2)cc1Cl`, in test [12], the half-maximal activity concentration (AC50) is 25 µM (active). Besides, the call in test [10] and in test [2] was inactive.
Regarding `OCC(CO)(CBr)CBr`, in test [12], the AC50 was 16.7 µM (active).
Regarding `CCCCCCCCCCCCOS(=O)(=O)O`, the result in test [13], in test [17] and in [18] was inactive. Besides, the AC50 in test [14] is 26 µM (active); in test [15], 29.3 µM (active); in [16], 16.9 µM (active); in test [19], 25 µM (active); in test [10], 8.99 µM (active); in [7], 9.77 µM (active).

The values above are taken from PubChem BioAssay (EPA / NIEHS).
